HT1080-NT tox: kills 2HG-producing HT-1080-NT fibrosarcoma cells. AID 686970. Potency, µM (top dose mostly 46.1 µM), usual class: cytotoxic. 360,000 tested, 1.6% active. HT-1080-NT fibrosarcoma viability, CellTiter-Glo ATP luminescence, 48 h;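 note: NT is the 2HG producing partner of a matched IDH1 knockdown line; nearly all actives have a fitted effect of over 55% in size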
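Viability of the 2HG-overproducing fibrosarcoma line after 48 hours of compound exposure at 37 degrees C was determined by luminescence with CellTiter-Glo, and concentration-effect curves were then fitted and categorized.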
DT40 TDP1 no CPT: qHTS for Inhibitors of human tyrosyl-DNA phosphodiesterase 1 (TDP1): qHTS in cells in absence of CPT; Potency, µM (titrated, usually from 46.2 µM), usual class: inhibitors; AID 686978, 2013; 420,000 tested, 15% active; DT40 Tdp1-/- hTDP1 cells, no CPT, ATP luminescence, 48 h; note: nearly all actives have a fitted effect of over 55% in size
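Seeded 400 DT40-hTDP1 cells/well (vehicle DMSO, no 20 nM CPT); pinned compounds; ≥48 hr at 37 °C; CellTiter-Glo luminescence as viability measure.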
KB-V1 cytotox: KB-V1 MDR subline cytotoxicity; KB-V1 MDR cells viability, CellTiter-Glo, 72 h; Potency, µM (top dose mostly 46.1 µM), actives largely listed as cytotoxic; 400,000 tested, 3.4% active; AID 1347076; note: nearly all actives have a fitted effect of over 60% in size
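KB-V1 MDR subline cells in DMEM (phenol-red free, 10% FBS) exposed to compounds in qHTS concentration series for 72 h at 37 degrees C. Viability read by CellTiter-Glo luminescence; concentration-effect curves fitted after normalization and correction.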
KB-3-1 cytotox: KB-3-1 parental cell cytotoxicity; KB-3-1 viability, CellTiter-Glo ATP luminescence, 72 h; Potency, µM (top dose mostly 46.1 µM), usual class: cytotoxic; 400,000 tested, 1.4% active; note: nearly all actives have a fitted effect of over 60% in size
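Luminescent ATP read-out (CellTiter-Glo) measures survival of drug-naive KB-3-1 cells after 72 h compound exposure at 37 °C. Titration series was screened from lowest to highest concentration, with DMSO vehicle plates as background controls.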
DT40 TDP1 CPT: growth inhibition of DT40 Tdp1-/-;hTDP1 cells with camptothecin (screen for TDP1 inhibitors); chicken DT40 Tdp1-/-;hTDP1 cells + 20 nM CPT, ATP luminescence, 48 h; Potency, µM (doses to about 46.2 µM), hits mostly inhibitors; 420,000 tested, 12% active; note: nearly all actives have a fitted effect of over 55% in size
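Chicken DT40 Tdp1-/- cells stably complemented with human TDP1 were seeded at 400 cells/well in medium containing 20 nM camptothecin, exposed to pin-transferred compounds, and grown at 37 °C for at least 48 hr. Viability was read as ATP luminescence.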
HT1080 IDH1KD tx: HT-1080 IDH1 knockdown cell toxicity (counter line) | Potency, µM (doses to about 46.1 µM), most hits filed as cytotoxic | 360,000 tested, 2% active | HT-1080 IDH1 knockdown viability, ATP luminescence, 48 h
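CellTiter-Glo luminescence after 48 h compound exposure at 37 degrees C of IDH1-knockdown HT-1080 cells in 5% FBS RPMI. %Activity scaled between DMSO wells and cell-free media wells, with curves fitted and assigned curve classes.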
Hits are given with their value; i = inactive; ? = inconclusive; nt = no result given; [ ] = remark or other dose. The list is not random: actives were taken first. Their share in the collection is about 19%. Calls come from the whole dose curve; as a rule, active = well fitted curve in the direction sought with a large enough effect; inconclusive = small, poorly fitted or top-dose-only effect, or another doubt; inactive = no such curve, though single readings can be large; an effect the other way counts as inactive or inconclusive.

SMILES	HT1080-NT tox	DT40 TDP1 no CPT	KB-V1 cytotox	KB-3-1 cytotox	DT40 TDP1 CPT	HT1080 IDH1KD tx
CCOC(=O)CN(C(=O)CNC(=O)c1cccs1)C(C(=O)NC1CCCCC1)c1cccs1 (stereo not drawn)	i	i	21µM	i	i	i
O=c1[nH]cc(S(=O)(=O)N2CCN(c3ccccc3F)CC2)c(=O)[nH]1	i	i	i	i	i	i
Cc1ccc(CSc2nc3ccncc3[nH]2)cc1	?	15µM	i	12µM	?	?
CS(=O)(=O)c1ccc([C@@H](O)[C@@H](COC(=O)CN)NC(=O)C(Cl)Cl)cc1	nt	3.8µM	nt	nt	6.7µM	nt
CN1/C(=C\C(=O)C[n+]2ccc(C(=O)c3ccccc3)cc2)C(C)(C)c2ccccc21	i	1.2µM	?	i	0.82µM	?
CNC(=O)C1CCC(Cn2c(=O)c3sccc3n(CC(=O)Nc3cc(C)cc(C)c3)c2=O)CC1 (stereo not drawn)	nt	10.3µM	?	i	?	nt
CSc1ncc(Cl)c(C(=O)Nc2ccc(C)c(C)c2)n1	i	i	i	i	i	i
Cc1ccc(S(=O)(=O)N2CCC(C(=O)Nc3ccccc3N3CCCC3)CC2)cc1C	i	?	?	i	i	i
CCC(=O)N[C@H]1CC[C@@H](CCn2cc(C3CC3)nn2)O[C@@H]1CO	i	i	i	i	i	i
C/C(=C\C(=O)c1ccc(Br)cc1)NNC(=O)c1ccccc1	i	18µM	i	i	?	i
CCC(=O)c1cn(CC(=O)Nc2c(C)cccc2C)c2ccccc12	i	i	i	i	i	i
S=C(Nc1ccc(Oc2ccccc2)cc1)NC1CCCCCC1	?	23µM	?	?	21µM	?
CCOC(=O)c1c(C)[nH]c(C(=O)Cn2c(=O)c3c(ncn3CC)n(Cc3ccccc3)c2=O)c1C	i	?	?	i	26µM	i[9.24 µM]
CC1(Cc2ccccc2OC(F)(F)F)C(=O)Nc2c(Cl)ccc(Cl)c21 (stereo not drawn)	?	23µM	i	i	16µM	i
O=C(c1ccccc1)N1CCc2cc(CNS(=O)(=O)c3ccc(Cl)s3)ccc21	nt	16.4µM	nt	nt	?	nt
COc1ccc(-c2nc3ccccc3n3c(-c4ccccc4)c4c(=O)n(C)c(=O)n(C)c4c23)cc1OC	nt	?	i	i	i	nt
CC(=O)Nc1ccc(NC(=O)C2Cc3c(-c4ccc(Cl)cc4)ccnc3O2)cc1 (stereo not drawn)	?	i	i	i	i	i
Cc1ccc(CNC(=O)CCc2c(C)nc3c(-c4ccc(F)cc4)c(C)nn3c2C)cc1	nt	i	i	i	i	nt
CN(C)c1ccc(/C=C/c2ccnc3ccc(Cl)cc23)cc1	nt	12.6µM	i	i	?	nt
COc1cccc(NC(=O)CCc2c(C)nc3c4cccnc4nn3c2C)c1	nt	18.4µM	i	i	?	nt
CC(=O)Oc1ccc(-c2ccc(C(=O)OCC(=O)N(C)CC(=O)Nc3ccccc3Cl)cc2)cc1	18µM	i	i	i	?	?
O=C(Cc1ccccc1)NCC(=O)N/N=C/c1ccc([N+](=O)[O-])s1	i	14.6µM	?	?	23.1µM	?
CCOC(=O)C1CCCN(S(=O)(=O)c2cc3c4c(c2)CCN4C(=O)CC3)C1 (stereo not drawn)	i	?	i	i	?	i
CSc1ccc(C(=O)C2CCCN(Cc3cccc4nccnc34)C2)cc1 (stereo not drawn)	i	?	i	i	15µM	i
Cc1ncc2c(c1CNC(=O)c1ccc3c(c1)OCO3)CCN(C(=O)c1noc3c1CCCC3)C2	nt	i	nt	nt	i[9.04 µM]	nt
SMILES	HT1080-NT tox	DT40 TDP1 no CPT	KB-V1 cytotox	KB-3-1 cytotox	DT40 TDP1 CPT	HT1080 IDH1KD tx
CN(C)c1nc(-c2ccccc2)ncc1S(=O)(=O)c1ccccc1	i	?	i	i	i	i
COc1ccc(CCNC(=O)c2ccc3c(SCC(=O)O)c4c(nc3c2)CCCC4)cc1OC	i	i	i	i	i	i
Cc1cccc(C)c1NC(=O)Cn1cc(C=O)c2ccccc21	i	8.2µM	i	i	21µM	i
COCCCNc1ncnc2ccc(C)cc12	i	18µM	?	i	16µM	i
Fc1ccc(CN2CCN3CCCC3C2C2CCCCC2)cc1F (stereo not drawn)	i	18µM	i	i	23µM	?
COc1ccccc1NC(=O)CCN1CCC(C(N)=O)CC1	nt	i	?	?	i	nt
C[C@H]1CN([C@@H](C)CO)S(=O)(=O)c2ccc(C#Cc3cccnc3)cc2O[C@@H]1CN(C)C(=O)Nc1ccc2c(c1)OCO2	i	23.1µM	i	i	?	i
Cc1nc(N)sc1-c1csc(Nc2ccc(Cl)cn2)n1	?	?	18.4µM	i	?	?
COc1ccc(CCC(=O)Nc2cc(S(=O)(=O)N3CCOCC3)ccc2OC(C)C)cc1	i[9.24 µM]	i	i	i	i	i
CC(C)Oc1ccc(S(=O)(=O)N2CCOCC2)cc1NC(=O)c1cccc(S(=O)(=O)N2CCCC2)c1	i	i	18µM	i	i	i
Cc1nc([N+](=O)[O-])cn1-c1ccc([N+](=O)[O-])cc1	nt	i	nt	nt	i	nt
Cc1cccc(N=C2C(=O)Nc3c(Cl)cccc32)c1	i	29µM	?	i	?	i
CCCCN(C(=O)CCn1c(=O)oc2ccccc21)c1ccccc1	i	?	i	i	18.4µM	i

Source: PubChem (National Center for Advancing Translational Sciences (NCATS))
